Results as given in PubChem BioAssay (NCATS).
Inconclusive results are not listed. A call without a number means that no potency is given here. The source made the active and inactive calls. Calls come from the whole dose curve; as a rule, active = well fitted inhibition curve with a large enough effect; inconclusive = small, poorly fitted or top-dose-only effect; inactive = flat fitted curve, though single readings scatter.

Tests used:
Experiment in all cases: qHTS profiling for inhibitors of Plasmodium falciparum proliferation (AID 504749); note: nearly all actives have a fitted effect of over 60% in size
Details in all cases: P. falciparum in erythrocytes, SYBR Green DNA, 72 h; series mostly up to 28.7 µM
ECU = system: ECU
Procedure, shortened: (§1)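 P. falciparum-infected erythrocytes (0.3% parasitemia, 2.5% hematocrit) incubated with compound 72 h at 37 C, 5% CO2. Parasite DNA detected by SYBR Green after lysis, overnight at room temperature; normalised to 0.29 uM artemisinin and DMSO.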

FAB9 = system: FAB9
Procedure, shortened: as §1

GB4 = system: GB4
Procedure, shortened: as §1

HB3 = system: HB3
Procedure, shortened: as §1

ICS = system: ICS
Procedure, shortened: as §1

JCK = system: JCK
Procedure, shortened: as §1

N140 = system: N140
Procedure, shortened: as §1

P93_24 = system: P93_24
Procedure, shortened: as §1

P94_40 = system: P94_40
Procedure, shortened: as §1

PAD = system: PAD
Procedure, shortened: as §1

PC15 = system: PC15
Procedure, shortened: as §1

PC26 = system: PC26
Procedure, shortened: as §1

PC49 = system: PC49
Procedure, shortened: as §1

SC27B = system: SC27B
Procedure, shortened: as §1

TAB109 = system: TAB109
Procedure, shortened: as §1

TAB113 = system: TAB113
Procedure, shortened: as §1

TAB165 = system: TAB165
Procedure, shortened: as §1

W2 = system: W2
Procedure, shortened: as §1
Potency is the fitted concentration of half-maximal effect.

SMILES	Potency (ECU)	Potency (FAB9)	Potency (GB4)	Potency (HB3)	Potency (ICS)	Potency (JCK)	Potency (N140)	Potency (P93_24)	Potency (P94_40)	Potency (PAD)	Potency (PC15)	Potency (PC26)	Potency (PC49)	Potency (SC27B)	Potency (TAB109)	Potency (TAB113)	Potency (TAB165)	Potency (W2)
COc1ccc(/C=C/C(=O)O)cc1	inactive	inactive	inactive	inactive	inactive	inactive	inactive	inactive	inactive	inactive	inactive	inactive	inactive	inactive	inactive	inactive	inactive	inactive
CCN(CC)CCOc1ccc2nc(N(C)C)sc2c1	inactive	inactive	inactive	inactive	inactive	inactive	inactive	inactive	inactive	inactive	inactive	inactive	inactive	inactive	inactive	inactive	inactive	inactive
CN=C1C=CC(=C(c2ccc(N(C)C)cc2)c2ccc(N(C)C)cc2)C=C1	891 nM (active)	1120 nM (active)	675 nM (active)	1000 nM (active)	398 nM (active)	2510 nM (active)	708 nM (active)	891 nM (active)	1000 nM (active)	1000 nM (active)	1000 nM (active)	1690 nM (active)	1410 nM (active)	1000 nM (active)	891 nM (active)	891 nM (active)	891 nM (active)	151 nM (active)
FCOC(C(F)(F)F)C(F)(F)F	inactive	inactive	inactive	inactive	inactive	inactive	inactive	inactive	inactive	inactive	inactive	inactive	inactive	inactive	inactive	inactive	inactive	inactive
CCCCCCCCCCCC(=O)N(CCO)CCO	inactive	inactive	inactive	inactive	inactive	inactive	inactive	inactive	inactive	inactive	inactive	inactive	inactive	inactive	inactive	inactive	inactive	inactive
Cc1nc(NS(=O)(=O)c2ccc(N)cc2)nc(C)c1Br	inactive	inactive	inactive	inactive	inactive	inactive	inactive	inactive	inactive	inactive	inactive	inactive	inactive	inactive	inactive	inactive	inactive	inactive
COC(=O)CCC[N+](C)(C)C	inactive	inactive	inactive	inactive	inactive	inactive	inactive	inactive	inactive	inactive	inactive	inactive	inactive	inactive	inactive	inactive	inactive	inactive
C[C@H](CCC(=O)O)[C@H]1CC[C@H]2[C@@H]3CC[C@@H]4C[C@H](O)CC[C@]4(C)[C@H]3C[C@H](O)[C@]12C	inactive	inactive	inactive	inactive	inactive	inactive	inactive	inactive	inactive	inactive	inactive	inactive	inactive	inactive	inactive	inactive	inactive	inactive
CCCCCCCCCCCCCCCCCC(=O)OCC(C)O (centres undefined)	inactive	inactive	inactive	inactive	inactive	inactive	inactive	inactive	inactive	inactive	inactive	inactive	inactive	inactive	inactive	inactive	inactive	inactive
CCCCC(CC)COS(=O)(=O)O (centres undefined)	inactive	inactive	inactive	inactive	inactive	inactive	inactive	inactive	inactive	inactive	inactive	inactive	inactive	inactive	inactive	inactive	inactive	inactive
Cc1ncc(C[n+]2csc(CCO)c2C)c(N)n1	inactive	inactive	inactive	inactive	inactive	inactive	inactive	inactive	inactive	inactive	inactive	inactive	inactive	inactive	inactive	inactive	inactive	inactive
O=C(O)COc1ccc(CCNS(=O)(=O)c2ccccc2)s1	inactive	inactive	inactive	inactive	inactive	inactive	inactive	inactive	inactive	inactive	inactive	inactive	inactive	inactive	inactive	inactive	inactive	inactive
FC(F)(F)COCC(F)(F)F	inactive	inactive	inactive	inactive	inactive	inactive	inactive	inactive	inactive	inactive	inactive	inactive	inactive	inactive	inactive	inactive	inactive	inactive
O=C(/C=C/c1cccc(F)c1)NC1CC1	inactive	inactive	inactive	inactive	inactive	inactive	inactive	inactive	inactive	inactive	inactive	inactive	inactive	inactive	inactive	inactive	inactive	inactive
OB(O)O	inactive	inactive	inactive	inactive	inactive	inactive	inactive	inactive	inactive	inactive	inactive	inactive	inactive	inactive	inactive	inactive	inactive	inactive
C=CCCCCCCCCC(=O)OC	inactive	inactive	inactive	inactive	inactive	inactive	inactive	inactive	inactive	inactive	inactive	inactive	inactive	inactive	inactive	inactive	inactive	inactive
CC1=C(/C=C/C(C)=C/C=C/C(C)=C/C(=O)Oc2c(C)c(C)c3c(c2C)CC[C@@](C)(CCC[C@H](C)CCC[C@H](C)CCCC(C)C)O3)C(C)(C)CCC1	inactive	inactive	inactive	inactive	inactive	inactive	inactive	inactive	inactive	inactive	inactive	inactive	inactive	inactive	inactive	inactive	inactive	inactive
C=C1C(CCl)(CCl)C2(Cl)C(Cl)C(Cl)C1(Cl)C2(Cl)Cl (centres undefined)	2000 nM (active)	3550 nM (active)	2130 nM (active)	2510 nM (active)	355 nM (active)	10000 nM (active)	2000 nM (active)	2000 nM (active)	2510 nM (active)	708 nM (active)	2000 nM (active)	1900 nM (active)	3980 nM (active)	1780 nM (active)	3160 nM (active)	2820 nM (active)	1780 nM (active)	849 nM (active)
CC1CC(OC(=O)C(O)c2ccccc2)CC(C)(C)C1 (centres undefined)	inactive	inactive	inactive	inactive	inactive	inactive	inactive	inactive	inactive	inactive	inactive	inactive	inactive	inactive	inactive	inactive	inactive	inactive
OC[C@H]1O[C@@](CO)(O[C@H]2O[C@H](CO)[C@@H](O)[C@H](O)[C@H]2O)[C@@H](O)[C@@H]1O	inactive	inactive	inactive	inactive	inactive	inactive	inactive	inactive	inactive	inactive	inactive	inactive	inactive	inactive	inactive	inactive	inactive	inactive
NC(=O)Oc1ccc(Cc2ccccc2)cc1	inactive	inactive	inactive	inactive	inactive	inactive	inactive	inactive	inactive	inactive	inactive	inactive	inactive	inactive	inactive	inactive	inactive	inactive
CN1CCC(OC(=O)C(Oc2ccc(Cl)cc2)Oc2ccc(Cl)cc2)CC1	inactive	inactive	inactive	inactive	inactive	inactive	inactive	inactive	inactive	inactive	inactive	inactive	inactive	inactive	inactive	inactive	inactive	inactive
CC1(C)S[C@@H]2[C@H](NC(=O)C3(N)CCCCC3)C(=O)N2[C@H]1C(=O)O	inactive	inactive	inactive	inactive	inactive	inactive	inactive	inactive	inactive	inactive	inactive	inactive	inactive	inactive	inactive	inactive	inactive	inactive
CCCCCCOC(=O)c1cccnc1	inactive	inactive	inactive	inactive	inactive	inactive	inactive	inactive	inactive	inactive	inactive	inactive	inactive	inactive	inactive	inactive	inactive	inactive
CN1C(=O)C[C@@H](C(=O)N[C@@H](Cc2cnc[nH]2)C(=O)N2CCC[C@H]2C(N)=O)NC1=O	inactive	inactive	inactive	inactive	inactive	inactive	inactive	inactive	inactive	inactive	inactive	inactive	inactive	inactive	inactive	inactive	inactive	inactive
NCC[C@H](O)C(=O)N[C@@H]1C[C@H](N)[C@@H](O[C@H]2O[C@H](CN)CC[C@H]2N)[C@H](O)[C@H]1O[C@H]1O[C@H](CO)[C@@H](O)[C@H](N)[C@H]1O	inactive	inactive	inactive	inactive	inactive	inactive	inactive	inactive	inactive	inactive	inactive	inactive	inactive	inactive	inactive	inactive	inactive	inactive
CCC(Cc1c(I)cc(I)c(O)c1I)C(=O)O (centres undefined)	inactive	inactive	inactive	inactive	inactive	inactive	inactive	inactive	inactive	inactive	inactive	inactive	inactive	inactive	inactive	inactive	inactive	inactive
NCCO/C=C/[C@H](N)C(=O)O	inactive	inactive	inactive	inactive	inactive	inactive	inactive	inactive	inactive	inactive	inactive	inactive	inactive	inactive	inactive	inactive	inactive	inactive
